Reference: PMC7862700, “An all-to-all approach to the identification of sequence-specific readers for epigenetic DNA modifications on cytosine”

Key:
Test in all cases: DAPPL (digital affinity profiling via proximity ligation, sequencing); 10 mM Tris-HCl pH 7.5, 50 mM NaCl, 1 mM DTT, 4% glycerol, room temperature, 30 min; GST-TFs on glutathione beads, 16-mer random dsDNA library, 0.1% formaldehyde crosslink after washing; high values mean tight binding
Conditions in all cases: protein: recombinant; tags: N-terminal GST; dsDNA, one strand shown
[1] = target: T1, ERF (Homo sapiens, UniProt P50548 1-548)
T1 sequence: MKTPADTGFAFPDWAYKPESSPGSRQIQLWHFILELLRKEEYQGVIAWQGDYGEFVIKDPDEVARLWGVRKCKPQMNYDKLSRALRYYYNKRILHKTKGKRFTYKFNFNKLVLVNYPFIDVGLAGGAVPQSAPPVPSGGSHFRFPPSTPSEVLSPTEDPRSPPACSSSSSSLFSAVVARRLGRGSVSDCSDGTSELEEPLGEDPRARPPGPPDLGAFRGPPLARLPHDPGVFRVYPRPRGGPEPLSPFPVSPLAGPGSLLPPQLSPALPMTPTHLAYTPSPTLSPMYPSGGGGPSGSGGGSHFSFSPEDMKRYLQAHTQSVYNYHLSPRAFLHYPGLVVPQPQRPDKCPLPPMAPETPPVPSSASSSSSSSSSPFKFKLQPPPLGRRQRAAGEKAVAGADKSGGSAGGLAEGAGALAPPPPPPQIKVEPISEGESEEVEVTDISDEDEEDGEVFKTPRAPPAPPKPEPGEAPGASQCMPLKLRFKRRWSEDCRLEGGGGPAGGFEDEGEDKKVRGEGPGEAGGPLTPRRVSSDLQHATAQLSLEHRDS
Procedure, shortened: (§1)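 Human transcription factors fused to GST were expressed in yeast, captured on glutathione beads, given DNA barcodes and pooled with a GST-only negative control. Pools were incubated with 200 nmole of a 16-mer random double-stranded DNA library in Tris/NaCl/DTT/glycerol buffer at room temperature for 30 min. They were then washed, crosslinked with 0.1% formaldehyde, proximity-ligated (BsaI/T4 ligase, 1 h, 37 °C), PCR-amplified and sequenced on an Illumina NextSeq500. Binding signal is each 6-mer's read frequency for a factor divided by its frequency for the GST control.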

[2] = target: T2, ETV3L (Homo sapiens, UniProt Q6ZN32 1-361)
T2 sequence: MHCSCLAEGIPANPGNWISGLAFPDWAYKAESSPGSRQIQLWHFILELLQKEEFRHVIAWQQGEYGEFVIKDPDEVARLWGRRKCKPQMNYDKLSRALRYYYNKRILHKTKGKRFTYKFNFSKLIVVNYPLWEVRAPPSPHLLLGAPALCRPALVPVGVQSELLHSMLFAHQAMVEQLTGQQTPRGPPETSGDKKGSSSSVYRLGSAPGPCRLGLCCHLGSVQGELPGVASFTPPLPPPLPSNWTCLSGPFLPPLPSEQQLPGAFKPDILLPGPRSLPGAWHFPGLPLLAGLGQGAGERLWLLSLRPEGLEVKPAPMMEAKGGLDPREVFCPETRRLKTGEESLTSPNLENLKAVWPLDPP
Procedure, shortened: as §1

[3] = target: T3, ETS2 (Homo sapiens, UniProt P15036 1-469)
T3 sequence: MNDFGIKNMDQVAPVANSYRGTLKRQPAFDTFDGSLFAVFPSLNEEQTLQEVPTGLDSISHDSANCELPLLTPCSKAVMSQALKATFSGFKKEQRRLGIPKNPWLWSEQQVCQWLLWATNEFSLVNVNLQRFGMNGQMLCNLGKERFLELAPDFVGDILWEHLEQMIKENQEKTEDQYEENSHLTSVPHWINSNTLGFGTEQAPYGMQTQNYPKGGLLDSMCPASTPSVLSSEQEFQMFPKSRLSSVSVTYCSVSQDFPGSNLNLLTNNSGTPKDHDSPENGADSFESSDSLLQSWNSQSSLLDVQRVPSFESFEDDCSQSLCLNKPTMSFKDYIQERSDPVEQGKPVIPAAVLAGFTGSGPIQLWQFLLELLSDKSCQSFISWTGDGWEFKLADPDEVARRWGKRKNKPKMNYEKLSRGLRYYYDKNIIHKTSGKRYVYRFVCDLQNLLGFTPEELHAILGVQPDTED
Procedure, shortened: as §1

[4] = target: T4, SPDEF (Homo sapiens, UniProt O95238 1-335)
T4 sequence: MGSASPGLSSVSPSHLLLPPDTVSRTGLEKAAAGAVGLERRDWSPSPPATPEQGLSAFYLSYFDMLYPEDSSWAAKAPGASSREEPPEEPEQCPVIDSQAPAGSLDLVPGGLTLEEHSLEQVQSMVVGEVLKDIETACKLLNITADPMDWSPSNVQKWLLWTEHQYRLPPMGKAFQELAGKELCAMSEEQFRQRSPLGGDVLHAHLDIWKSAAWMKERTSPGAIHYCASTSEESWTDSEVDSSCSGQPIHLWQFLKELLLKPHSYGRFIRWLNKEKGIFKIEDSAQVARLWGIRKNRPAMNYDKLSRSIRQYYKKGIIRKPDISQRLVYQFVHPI
Procedure, shortened: as §1

[5] = target: T5, ETV7 (Homo sapiens, UniProt Q9Y603 1-341)
T5 sequence: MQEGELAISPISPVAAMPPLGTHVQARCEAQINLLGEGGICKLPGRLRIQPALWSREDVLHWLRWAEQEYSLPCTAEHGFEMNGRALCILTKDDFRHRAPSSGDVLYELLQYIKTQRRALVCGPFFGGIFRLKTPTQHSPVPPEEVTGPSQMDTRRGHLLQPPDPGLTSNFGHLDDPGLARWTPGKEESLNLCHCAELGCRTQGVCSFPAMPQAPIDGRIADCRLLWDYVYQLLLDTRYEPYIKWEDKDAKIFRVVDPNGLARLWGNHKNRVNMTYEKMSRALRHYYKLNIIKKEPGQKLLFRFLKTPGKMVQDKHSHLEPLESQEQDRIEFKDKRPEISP
Procedure, shortened: as §1

[6] = target: T6, ELF5 (Homo sapiens, UniProt Q9UKW6-2 1-255)
T6 sequence: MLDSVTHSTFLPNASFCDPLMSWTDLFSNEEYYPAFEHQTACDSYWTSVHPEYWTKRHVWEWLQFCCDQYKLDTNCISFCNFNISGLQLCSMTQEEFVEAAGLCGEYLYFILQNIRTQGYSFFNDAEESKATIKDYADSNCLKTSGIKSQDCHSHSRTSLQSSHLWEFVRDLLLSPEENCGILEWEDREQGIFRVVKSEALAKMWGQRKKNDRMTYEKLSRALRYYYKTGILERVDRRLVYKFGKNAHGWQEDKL
Procedure, shortened: as §1

[7] = target: T7, ETV3 (Homo sapiens, UniProt P41162-2 1-143)
T7 sequence: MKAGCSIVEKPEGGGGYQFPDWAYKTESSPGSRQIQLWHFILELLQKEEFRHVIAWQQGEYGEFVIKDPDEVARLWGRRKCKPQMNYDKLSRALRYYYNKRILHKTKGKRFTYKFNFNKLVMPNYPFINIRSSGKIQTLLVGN
Procedure, shortened: as §1

[8] = target: ETV6 (Homo sapiens, UniProt P41212 1-452)
Procedure, shortened: as §1

Chain of ETV6 (P41212 whole entry): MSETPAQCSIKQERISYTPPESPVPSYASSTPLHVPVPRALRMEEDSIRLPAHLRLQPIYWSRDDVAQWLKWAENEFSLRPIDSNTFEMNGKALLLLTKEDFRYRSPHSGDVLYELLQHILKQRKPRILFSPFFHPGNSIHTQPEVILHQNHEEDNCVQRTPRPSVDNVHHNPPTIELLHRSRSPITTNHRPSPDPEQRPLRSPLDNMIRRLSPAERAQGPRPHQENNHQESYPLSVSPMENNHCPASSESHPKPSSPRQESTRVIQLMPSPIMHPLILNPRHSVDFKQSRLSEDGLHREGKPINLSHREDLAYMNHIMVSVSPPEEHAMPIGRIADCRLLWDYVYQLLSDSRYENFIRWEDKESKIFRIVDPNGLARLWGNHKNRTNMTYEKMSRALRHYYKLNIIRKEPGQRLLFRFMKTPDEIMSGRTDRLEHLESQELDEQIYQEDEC

Sequence	binding signal [1]	binding signal [2]	binding signal [3]	binding signal [4]	binding signal [5]	binding signal [6]	binding signal [7]	binding signal [8]
ACATCA	1.13 fold enrichment (6-mer frequency, TF over GST control)	1.08 fold enrichment (6-mer frequency, TF over GST control)	1.11 fold enrichment (6-mer frequency, TF over GST control)	1.07 fold enrichment (6-mer frequency, TF over GST control)	1.1 fold enrichment (6-mer frequency, TF over GST control)	1.07 fold enrichment (6-mer frequency, TF over GST control)	1.14 fold enrichment (6-mer frequency, TF over GST control)	1.16 fold enrichment (6-mer frequency, TF over GST control)
TAATCC	1.12 fold enrichment (6-mer frequency, TF over GST control)	1.21 fold enrichment (6-mer frequency, TF over GST control)	1.36 fold enrichment (6-mer frequency, TF over GST control)	1.44 fold enrichment (6-mer frequency, TF over GST control)	1.28 fold enrichment (6-mer frequency, TF over GST control)	1.19 fold enrichment (6-mer frequency, TF over GST control)	1.29 fold enrichment (6-mer frequency, TF over GST control)	1.27 fold enrichment (6-mer frequency, TF over GST control)
AATGAA	1.29 fold enrichment (6-mer frequency, TF over GST control)	1.19 fold enrichment (6-mer frequency, TF over GST control)	1.15 fold enrichment (6-mer frequency, TF over GST control)	1.04 fold enrichment (6-mer frequency, TF over GST control)	1.18 fold enrichment (6-mer frequency, TF over GST control)	1.22 fold enrichment (6-mer frequency, TF over GST control)	1.17 fold enrichment (6-mer frequency, TF over GST control)	1.23 fold enrichment (6-mer frequency, TF over GST control)
CACTCC	1.15 fold enrichment (6-mer frequency, TF over GST control)	1.33 fold enrichment (6-mer frequency, TF over GST control)	1.17 fold enrichment (6-mer frequency, TF over GST control)	1.2 fold enrichment (6-mer frequency, TF over GST control)	1.24 fold enrichment (6-mer frequency, TF over GST control)	1.18 fold enrichment (6-mer frequency, TF over GST control)	1.26 fold enrichment (6-mer frequency, TF over GST control)	1.28 fold enrichment (6-mer frequency, TF over GST control)
